A selection: hits, their analogues and other compounds. The true share with any hit is near 4%.
TRPM1 prom inh: reduces MITF-dependent TRPM1 promoter luciferase signal; inhibition, % at 12.5 µM; SK-MEL-5 TRPM1 promoter luciferase, 24 h; hit rate 0.83% among 330,000;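 active = mean inhibition across replicates of 60% or more, whatever share of single replicates reaches that level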
MITF TRPM1 HTS: activators of MITF-driven TRPM1 promoter activity in SK-MEL-5 cells; AID 588334; hit rate 0.75% among 300,000; activation, % at 12.5 µM; SK-MEL-5 TRPM1-promoter luciferase, 24 h; % of positive control, neutral wells = 0;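 active = mean activation of at least 80% with every replicate also reaching 80%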;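 also: 0% = neutral control wells and 100% = parthenolide positive control wells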
PAX8 inh HTS: PAX8 transcriptional activity inhibition. inhibition, % at 12.6 µM. hit rate 1.2% among 360,000. RMG-I TPO-luciferase reporter, SteadyGlo, 24 h;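 active = mean replicate inhibition at least 60% with every replicate also reaching 60%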;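 also: luciferase light reporting Pax8 driven TPO promoter activity; plate controls were median of neutral control wells for no effect and mitoxantrone controls for full effect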
Wnt act: activators of Wnt/beta-catenin signaling; Wnt/beta-catenin reporter cell assay, activator, plate reader; activation, % at 9.35 µM; hit rate 1.2% among 300,000; in the data active = activation above about 30%, passing the limit was not always enough;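 also: 0% = neutral control wells and 100% = positive control wells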
esBAF inh: SWI/SNF esBAF complex inhibition; mouse ES cells, Bmi1-luciferase knock-in reporter, 24 h; 100% = twice the neutral-well signal; hit rate 2% among 350,000; reporter increase, % at 12.5 µM; in the data active = activation above about 40%;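 also: 0% = median of the plate's neutral control wells and 100% = double that signal; a rise in the Bmi1 reporter signal indicates esBAF inhibition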
EWS-Fli inh: blocks EWS/Fli oncoprotein-driven transcription; A673 NR0B1-luciferase reporter, viability-normalised; inhibition, % at 12.6 µM; hit rate 0.67% among 350,000; AID 651661;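 active = mean inhibition of at least 50% after viability correction, with every replicate also passing that limit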;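 also: firefly luciferase signal divided by Alamar Blue viability fluorescence both relative to DMSO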
* hit, by the source's call; ? = inconclusive; nt = not tested or not shown.

SMILES	TRPM1 prom inh	MITF TRPM1 HTS	PAX8 inh HTS	Wnt act	esBAF inh	EWS-Fli inh
COc1ccc2c3c([nH]c2c1)[C@@H](CO)N(CC1CC1)CC31CN(C(=O)c2cccc(F)c2)C1	nt	nt	nt	nt	nt	13
COC(=O)c1ccc(COc2ccc3c(C)c(C)c(=O)oc3c2C)o1	nt	nt	nt	nt	23*	nt
COCC#Cc1ccc2c(c1)O[C@@H](CN(C)Cc1ccc3c(c1)OCO3)[C@H](C)CN([C@H](C)CO)S2(=O)=O	nt	nt	27	nt	15	-24
O=C(Nc1cccc(F)c1)c1ccc2ncsc2c1	-6	-4	nt	nt	16	nt
CC(C)c1cc(C(=O)Nc2cc(Br)ccc2O)no1	-37	40	nt	15	78*	5
CC(=O)Nc1cccc(-c2cc(NC=O)c3ncc(-c4ccc(C(C)=O)cc4)n3c2)c1	nt	nt	71*	-1	1	7
CNC[C@@H]1OCCCC[C@@H](C)Oc2ccc(NS(=O)(=O)c3ccc(OC)cc3)cc2C(=O)N([C@H](C)CO)C[C@H]1C	nt	nt	-18	nt	10	-6
COc1ccc(-c2sc3ccc(OC)cc3c2C#Cc2cncn2C)cc1	-8	11	65*	1	11	-6
O=C(COc1ccc(Cl)cc1Cl)Nc1cccnc1	-108	94*	6	?	nt	-69
Cc1ccc(S(=O)(=O)N(C)C[C@H]2Oc3ccc(NS(=O)(=O)c4ccc(F)cc4)cc3CC(=O)N([C@H](C)CO)C[C@H]2C)cc1	nt	nt	104*	nt	0	-16
COc1ccc2c3c([nH]c2c1)[C@H](CO)N(CC1CC1)CC31CN(C(=O)c2ccccc2)C1	nt	nt	nt	nt	nt	3
Cc1cc2c(cc1C)C(=O)C(Br)=C(N)C2=O	62*	-61	-1	-4	22	-21
C[C@@H]1CCCCO[C@@H](CN(C)Cc2ccccc2)[C@H](C)CN([C@@H](C)CO)C(=O)c2cc(NC(=O)Nc3ccc(F)cc3)ccc2O1	nt	nt	-13	nt	1	-3
C[C@@H](NC(=O)Cn1cnc2c(OCc3ccccc3)ncnc21)c1cccc2ccccc12	-8	11	3	-4	5	-6
COC(=O)CNC(=O)Cn1nc(C)c([N+](=O)[O-])c1C	9	-11	-12	38*	nt	2
COc1ccc(-c2cc3ccc(F)cc3cn2)cc1	-52	55	-123	?	-6	2
CC1CCc2c(sc3ncn(CCO)c(=O)c23)C1 (stereo unspecified)	-74	74	-114	11	53*	-58
C/C=C/c1cnc2c(c1)C(=O)N([C@@H](C)CO)C[C@@H](C)[C@@H](CN(C)C(=O)Nc1ccc(F)cc1)O2	nt	nt	15	nt	1	-9
COc1ccc2c3c(n(C)c2c1)[C@H](CO)N(C(=O)CN1CCOCC1)CC31CN(Cc2ccncc2)C1	nt	nt	nt	nt	nt	-11
Cc1ccc(N2NC(C)(c3cccs3)NC2=S)cc1 (stereo unspecified)	-82	92*	-10	12	nt	nt
CN(C)c1ccc(/C=C/c2ccc3c4ccccc4ccc3[n+]2-c2ccccc2)cc1	104*	-103	103*	-9	-68	62*
O=[N+]([O-])c1ccccc1S(=O)(=O)Nc1cccc(-c2ccc(N3CCOCC3)nn2)c1	-33	36	-50	2	27	-21
COc1ccc(S(=O)(=O)N(C)C[C@H]2Oc3ccc(NS(=O)(=O)c4ccc(C)cc4)cc3C(=O)N([C@H](C)CO)C[C@H]2C)cc1	nt	nt	-11	nt	nt	0
CCCCc1nc2cc(C(=O)N3CCC(O)CC3)ccc2o1	-40	34	-119	24	10	nt
CCOC(=O)c1ccc(NC(=O)Nc2cccc(C)n2)cc1	-20	18	3	0	36	-17
CCC(=O)Nc1ccc2c(c1)C(=O)N(C)C[C@@H](OC)[C@H](C)CN(C(=O)C1CCC1)[C@@H](C)CO2	nt	nt	nt	nt	-2	9
COc1cc(C2C(C#N)=C(N)Oc3c2oc(CO)cc3=O)cc(OC)c1OC (stereo unspecified)	0	nt	-9	-7	4	nt
CCN(CC)CCNC(=O)c1ccc(NC(=O)c2cn(-c3ccccc3)nc2-c2cccs2)cc1	76*	-75	-13	-9	nt	58*
COc1ccc(-c2cc(C(F)(F)F)nc(S(=O)(=O)CCCC(=O)Nc3cc(C)on3)n2)cc1OC	41	-41	90*	-15	nt	5

High-throughput results (PubChem BioAssay)
